Assay results: PubChem BioAssay (NCI)
This is part of a sample that, as a whole, favours compounds with a hit. Of some 83,000 tested, about 20% had one in any assay.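 Testing used 96-well plates and a 48-hour single-concentration exposure. Example: -40 means 40% of the starting cells died.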 Activity calls are given as the source filed them. The calls were made as follows: active = growth percent below 10; inactive = the rest.

system: SK-MEL-28 melanoma; assay: NCI-60 one-dose screen, 48 h (100 = growth as untreated, 0 = no growth, -100 = all killed); details: 10 µM unless noted

| Structure (SMILES) | growth |
| --- | --- |
| COc1cc(CCC[P+](c2ccccc2)(c2ccccc2)c2ccccc2)cc2c1OCO2 | 27.1% (inactive) |
| CCCCc1ccc(Nc2ccc(Nc3ccc(CCCC)cc3S(=O)(=O)O)c3c2C(=O)c2ccccc2C3=O)c(S(=O)(=O)O)c1 | 108% (inactive) |
| COc1ccc2occ(C3=C(c4c[nH]c5ccccc45)C(=O)N(O)C3=O)c2c1 | 114% (inactive) |
| CC1(C)OC2C(CO[Si](C)(C)C(C)(C)C)OC(n3c(I)c(C#C[Si](C)(C)C)c(=O)[nH]c3=O)C2O1 (configuration not stated) | -53.9% (active) |
| Cc1ccc(S(=O)(=O)NCC[C@@H]2C[C@H]2c2cc3ccccc3s2)cc1 | 105% (inactive) |
| NC[C@H](O)c1ccc(O)c(O)c1 | 116% (inactive) |
| C=C(C)[C@@H]1CC[C@]2(C(=O)NC3CCCCC3)CC[C@]3(C)[C@H](CC[C@@H]4[C@@]5(C)CCC(=O)C(C)(C)[C@@H]5CC[C@]43C)[C@@H]12 | 97.1% (inactive) |
| N=C1CCC(=N)c2c1c(O)c1ccccc1c2O | 106% (inactive) |
| COC(=O)[C@]12CC[C@@H](C)[C@H](C)[C@@H]1C1=CC[C@@H]3[C@@]4(C)C(C=O)=C[C@@](C)(COC(C)=O)[C@@H]4C(=O)C[C@@]3(C)[C@]1(C)CC2 | 65.5% (inactive) |
| COc1cc(/C=N/Nc2ncc(-c3cc4cc5c(cc4o3)OCO5)s2)cc(OC)c1OC | 60.7% (inactive) |
| OC(c1cccc(-n2ccc(C(F)(F)F)n2)c1)c1cnccc1NC1CCCCCC1 (configuration not stated) | -65.3% (active) |
| COc1ccc(-c2[nH]c(=S)n(C(CC3(C)NCC(=O)N3n3c(-c4ccccc4)cc(C)nc3=S)c3ccc(OC)cc3)c(=O)c2Br)cc1 (configuration not stated) | 83.6% (inactive) |
